Experimental data taken from the supplement of paper PMC11732987, “Enantioselective OTUD7B fragment discovery through chemoproteomics screening and high-throughput optimisation” (Communications Chemistry, 2025).

Columns and labels:
Assay in all cases: log2 ratio of Biotin-Ahx-Ub-VS probe labelling (fragment/DMSO); higher = less target engagement (more negative = stronger competition), active = hit call of the paper (q ≤ 0.05, log2 ratio ≤ -1)
Conditions in all cases: compound concentration: 200 uM; treatment time: 3 h
OTUD6B = target: T1, OTUD6B (UniProt Q8N6M0)
T1 sequence (whole entry): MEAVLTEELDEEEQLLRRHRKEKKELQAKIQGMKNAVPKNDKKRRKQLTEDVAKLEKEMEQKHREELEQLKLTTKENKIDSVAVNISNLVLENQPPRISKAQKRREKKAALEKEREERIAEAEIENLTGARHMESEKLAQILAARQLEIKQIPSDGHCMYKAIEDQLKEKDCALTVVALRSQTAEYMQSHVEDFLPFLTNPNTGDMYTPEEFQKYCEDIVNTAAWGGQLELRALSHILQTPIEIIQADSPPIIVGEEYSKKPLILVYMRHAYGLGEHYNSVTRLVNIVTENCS
In short: (§1)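 Triplicate samples of HEK293T lysate, 495 µg each, received fragment at 200 µM or vehicle for 3 h, followed by Biotin-Ahx-Ub-VS (0.5 µM final) for 1 h. After NeutrAvidin enrichment of labelled DUBs and LysC/trypsin digestion, peptides were run by diaPASEF LC-MS/MS. The values are average log2 fragment/vehicle ratios from global-median-normalised Spectronaut label-free quantities, tested by unpaired t-test on proteins having ≥2 unique peptides.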

OTUD7B = target: T2, OTUD7B (UniProt Q6GQQ9)
T2 sequence (whole entry): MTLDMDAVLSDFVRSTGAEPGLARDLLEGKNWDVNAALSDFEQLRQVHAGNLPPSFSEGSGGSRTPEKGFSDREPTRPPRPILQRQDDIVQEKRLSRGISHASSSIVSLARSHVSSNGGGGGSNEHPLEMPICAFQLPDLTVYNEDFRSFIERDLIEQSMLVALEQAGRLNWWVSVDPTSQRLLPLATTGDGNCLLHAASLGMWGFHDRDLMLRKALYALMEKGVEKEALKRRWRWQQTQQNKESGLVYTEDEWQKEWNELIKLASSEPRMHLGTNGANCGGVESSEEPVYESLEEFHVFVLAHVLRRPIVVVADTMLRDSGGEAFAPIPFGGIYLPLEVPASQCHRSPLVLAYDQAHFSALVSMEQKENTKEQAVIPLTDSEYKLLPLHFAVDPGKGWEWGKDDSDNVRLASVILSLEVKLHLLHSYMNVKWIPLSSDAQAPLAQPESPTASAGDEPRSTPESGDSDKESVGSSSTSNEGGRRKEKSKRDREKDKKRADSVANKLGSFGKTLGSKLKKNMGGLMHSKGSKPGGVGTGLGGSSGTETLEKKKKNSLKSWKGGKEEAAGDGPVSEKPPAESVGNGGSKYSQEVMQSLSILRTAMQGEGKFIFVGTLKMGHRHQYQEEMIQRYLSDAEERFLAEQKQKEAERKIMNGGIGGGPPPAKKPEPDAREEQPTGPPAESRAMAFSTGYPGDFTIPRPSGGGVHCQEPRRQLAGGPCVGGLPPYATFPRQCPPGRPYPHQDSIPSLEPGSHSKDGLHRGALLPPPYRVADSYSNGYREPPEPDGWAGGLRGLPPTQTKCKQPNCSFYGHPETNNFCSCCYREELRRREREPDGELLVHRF
In short: as §1

PRPF8 = PRPF8 (UniProt Q6P2Q9)
In short: as §1

PSMD7 = target: T3, PSMD7 (UniProt P51665)
T3 sequence (whole entry): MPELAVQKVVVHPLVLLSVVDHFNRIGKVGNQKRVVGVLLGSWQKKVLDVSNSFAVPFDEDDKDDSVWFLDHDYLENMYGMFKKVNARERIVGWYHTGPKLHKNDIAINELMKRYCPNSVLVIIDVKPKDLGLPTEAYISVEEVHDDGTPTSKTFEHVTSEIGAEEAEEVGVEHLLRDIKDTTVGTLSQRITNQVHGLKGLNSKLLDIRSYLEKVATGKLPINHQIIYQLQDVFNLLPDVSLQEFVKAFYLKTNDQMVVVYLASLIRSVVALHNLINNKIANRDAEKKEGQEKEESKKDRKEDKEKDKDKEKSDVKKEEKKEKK
In short: as §1

UCHL1 = UCHL1 (UniProt P09936)
In short: as §1

UCHL3 = target: T4, UCHL3 (UniProt P15374)
T4 sequence (whole entry): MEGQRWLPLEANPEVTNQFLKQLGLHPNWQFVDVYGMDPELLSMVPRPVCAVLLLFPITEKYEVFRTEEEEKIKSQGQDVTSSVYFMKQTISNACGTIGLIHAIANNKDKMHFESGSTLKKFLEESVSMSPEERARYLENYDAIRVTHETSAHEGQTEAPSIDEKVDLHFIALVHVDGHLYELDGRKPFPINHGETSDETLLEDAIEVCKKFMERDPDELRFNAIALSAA
In short: as §1

UCHL5 = target: T5, UCHL5 (UniProt Q9Y5K5)
T5 sequence (whole entry): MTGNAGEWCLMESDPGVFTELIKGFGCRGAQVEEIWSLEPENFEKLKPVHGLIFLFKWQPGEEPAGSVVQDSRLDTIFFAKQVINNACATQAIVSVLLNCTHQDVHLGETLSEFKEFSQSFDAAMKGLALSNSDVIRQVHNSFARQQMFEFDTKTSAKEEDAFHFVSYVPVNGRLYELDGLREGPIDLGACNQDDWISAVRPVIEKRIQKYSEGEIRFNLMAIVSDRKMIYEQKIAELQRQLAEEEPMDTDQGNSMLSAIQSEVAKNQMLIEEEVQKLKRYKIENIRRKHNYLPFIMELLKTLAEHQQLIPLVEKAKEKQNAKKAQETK
In short: as §1

USP10 = USP10 (UniProt Q14694)
In short: as §1

USP15 = target: T6, USP15 (UniProt Q9Y4E8)
T6 sequence (whole entry): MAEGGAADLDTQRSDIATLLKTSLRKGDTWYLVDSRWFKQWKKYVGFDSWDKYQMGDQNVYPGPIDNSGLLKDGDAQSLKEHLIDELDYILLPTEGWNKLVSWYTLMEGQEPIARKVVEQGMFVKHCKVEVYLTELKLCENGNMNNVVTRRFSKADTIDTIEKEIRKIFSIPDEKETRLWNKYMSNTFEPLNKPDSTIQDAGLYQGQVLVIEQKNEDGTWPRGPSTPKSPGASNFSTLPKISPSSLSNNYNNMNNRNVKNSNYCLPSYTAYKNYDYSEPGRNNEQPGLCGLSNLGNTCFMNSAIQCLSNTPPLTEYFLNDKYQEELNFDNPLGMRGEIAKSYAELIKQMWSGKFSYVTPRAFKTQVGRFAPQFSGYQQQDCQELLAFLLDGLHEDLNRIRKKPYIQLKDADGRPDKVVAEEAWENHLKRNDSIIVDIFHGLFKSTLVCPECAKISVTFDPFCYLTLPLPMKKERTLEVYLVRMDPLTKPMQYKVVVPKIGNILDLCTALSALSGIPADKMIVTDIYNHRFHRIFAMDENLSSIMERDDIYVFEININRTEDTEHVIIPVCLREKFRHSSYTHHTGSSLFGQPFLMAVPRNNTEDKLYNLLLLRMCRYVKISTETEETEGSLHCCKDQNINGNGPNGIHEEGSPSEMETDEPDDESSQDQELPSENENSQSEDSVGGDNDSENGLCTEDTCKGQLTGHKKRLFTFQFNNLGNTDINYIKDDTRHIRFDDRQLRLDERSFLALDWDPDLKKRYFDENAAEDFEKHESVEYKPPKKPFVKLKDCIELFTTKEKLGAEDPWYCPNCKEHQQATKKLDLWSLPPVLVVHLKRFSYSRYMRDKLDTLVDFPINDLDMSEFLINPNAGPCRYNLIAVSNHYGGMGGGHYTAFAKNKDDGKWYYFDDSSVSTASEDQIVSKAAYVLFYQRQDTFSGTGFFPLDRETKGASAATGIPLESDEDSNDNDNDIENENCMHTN
In short: as §1

USP16 = USP16 (UniProt Q9Y5T5)
In short: as §1

Measured: log2 ratio of Biotin-Ahx-Ub-VS probe labelling

USP16, sequence (Q9Y5T5 whole entry, looked up): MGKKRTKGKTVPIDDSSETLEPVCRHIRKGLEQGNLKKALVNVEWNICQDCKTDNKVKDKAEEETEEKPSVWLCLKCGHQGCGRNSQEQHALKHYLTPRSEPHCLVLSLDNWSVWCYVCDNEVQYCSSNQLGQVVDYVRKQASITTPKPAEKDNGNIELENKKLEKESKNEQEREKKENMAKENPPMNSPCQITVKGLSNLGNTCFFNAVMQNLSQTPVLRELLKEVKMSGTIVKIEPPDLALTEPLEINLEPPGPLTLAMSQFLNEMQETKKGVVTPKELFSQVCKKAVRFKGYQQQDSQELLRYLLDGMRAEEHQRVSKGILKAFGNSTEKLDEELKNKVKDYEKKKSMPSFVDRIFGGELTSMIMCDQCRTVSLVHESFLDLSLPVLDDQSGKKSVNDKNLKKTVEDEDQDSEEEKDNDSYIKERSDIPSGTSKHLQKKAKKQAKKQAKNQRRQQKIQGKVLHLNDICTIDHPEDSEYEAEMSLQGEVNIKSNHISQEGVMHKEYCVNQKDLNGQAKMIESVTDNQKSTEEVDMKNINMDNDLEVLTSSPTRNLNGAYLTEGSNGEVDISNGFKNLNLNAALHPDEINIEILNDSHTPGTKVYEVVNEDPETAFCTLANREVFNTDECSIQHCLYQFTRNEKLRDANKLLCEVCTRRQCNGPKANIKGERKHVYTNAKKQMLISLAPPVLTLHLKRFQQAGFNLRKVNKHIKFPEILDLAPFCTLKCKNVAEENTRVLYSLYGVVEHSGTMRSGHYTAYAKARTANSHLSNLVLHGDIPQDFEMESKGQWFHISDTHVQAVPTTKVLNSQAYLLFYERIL
USP10, sequence (Q14694 whole entry): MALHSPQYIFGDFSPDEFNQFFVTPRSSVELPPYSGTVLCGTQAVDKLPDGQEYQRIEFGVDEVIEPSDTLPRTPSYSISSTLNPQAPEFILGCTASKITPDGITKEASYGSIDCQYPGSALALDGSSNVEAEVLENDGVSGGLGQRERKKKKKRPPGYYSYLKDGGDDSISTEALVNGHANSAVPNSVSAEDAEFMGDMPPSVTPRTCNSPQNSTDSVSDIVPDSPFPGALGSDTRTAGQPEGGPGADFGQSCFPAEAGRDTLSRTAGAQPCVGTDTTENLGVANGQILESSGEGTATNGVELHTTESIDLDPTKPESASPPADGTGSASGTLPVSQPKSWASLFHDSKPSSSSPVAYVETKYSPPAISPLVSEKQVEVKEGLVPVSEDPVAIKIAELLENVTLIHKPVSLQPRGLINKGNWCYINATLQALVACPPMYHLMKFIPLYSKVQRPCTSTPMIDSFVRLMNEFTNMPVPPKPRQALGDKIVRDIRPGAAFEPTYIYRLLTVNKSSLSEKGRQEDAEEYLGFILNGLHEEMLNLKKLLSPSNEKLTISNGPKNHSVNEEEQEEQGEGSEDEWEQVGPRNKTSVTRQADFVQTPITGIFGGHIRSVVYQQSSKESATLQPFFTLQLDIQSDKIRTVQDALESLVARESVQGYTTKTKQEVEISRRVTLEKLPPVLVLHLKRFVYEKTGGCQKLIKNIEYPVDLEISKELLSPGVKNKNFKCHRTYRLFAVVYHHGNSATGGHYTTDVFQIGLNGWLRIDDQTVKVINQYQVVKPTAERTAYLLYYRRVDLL
UCHL1, sequence (P09936 whole entry, looked up): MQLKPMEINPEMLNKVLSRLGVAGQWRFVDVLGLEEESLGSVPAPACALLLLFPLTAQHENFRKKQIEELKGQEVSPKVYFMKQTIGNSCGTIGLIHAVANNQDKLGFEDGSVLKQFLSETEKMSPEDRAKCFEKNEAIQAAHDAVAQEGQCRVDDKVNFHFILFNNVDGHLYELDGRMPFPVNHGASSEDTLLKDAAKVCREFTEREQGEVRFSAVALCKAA

O=C(CCl)Nc1cc(Cl)ccc1C(=O)O
inactive: OTUD6B 0.133 | OTUD7B -0.0733 | PRPF8 -0.2 | PSMD7 -0.0699 | UCHL3 0.231 | UCHL5 -0.0926 | USP10 -0.101 | USP15 -0.15 | USP16 -0.669
active: UCHL1 -1.38
